Only some compounds are listed: those with a hit (about 2.4% of all), similar ones and a draw of the others.
MLLE-PAM2 inh – blocks PAM2 peptide binding to the PABP1 MLLE domain; GST-MLLE / FITC-PAM2 fluorescence polarization; inhibition, % at 20 µM; actives 0.36% (n = 360,000); in the data active means inhibition above about 35%, passing the limit was not always enough;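 further: plate controls were DMSO wells with GST-MLLE for no effect and wells lacking GST-MLLE protein for full effect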
Target sequence (P11940 whole entry, looked up, the tested form may be a part): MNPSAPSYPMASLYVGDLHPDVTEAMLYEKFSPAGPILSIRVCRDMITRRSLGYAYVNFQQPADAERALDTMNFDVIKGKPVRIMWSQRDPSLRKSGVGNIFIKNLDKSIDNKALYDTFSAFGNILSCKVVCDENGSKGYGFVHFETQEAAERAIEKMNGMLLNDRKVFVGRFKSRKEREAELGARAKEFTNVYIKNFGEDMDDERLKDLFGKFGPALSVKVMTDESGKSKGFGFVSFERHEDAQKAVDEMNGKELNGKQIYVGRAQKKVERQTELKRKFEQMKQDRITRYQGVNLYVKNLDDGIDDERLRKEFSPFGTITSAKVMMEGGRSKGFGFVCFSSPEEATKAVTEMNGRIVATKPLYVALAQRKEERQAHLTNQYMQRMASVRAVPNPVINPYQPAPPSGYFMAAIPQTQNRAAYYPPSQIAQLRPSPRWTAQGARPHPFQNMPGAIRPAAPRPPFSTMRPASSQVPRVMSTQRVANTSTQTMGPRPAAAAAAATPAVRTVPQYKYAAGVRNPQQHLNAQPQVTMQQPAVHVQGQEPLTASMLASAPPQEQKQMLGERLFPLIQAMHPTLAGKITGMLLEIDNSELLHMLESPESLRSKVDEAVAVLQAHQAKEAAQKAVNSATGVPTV
PHOSPHO1 inh – PHOSPHO1 (human) inhibition; Q8TCT1; recombinant PHOSPHO1, absorbance phosphatase assay; inhibition, % at 13.3 µM; actives 1.1% (n = 290,000); in the data active means inhibition above about 60%
PABP polyA inh – PABP-poly(A) binding inhibition; P11940; PABP-poly(A) RNA binding, fluorescence polarization; calls only at 35 µM; actives 1% (n = 290,000); AID 2014;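 further: calls also rest on retests at 20 µM and on dose response follow-up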
HMGR II inh – blocks class II HMG-CoA reductase of Enterococcus faecalis. purified E. faecalis HMGR, NADPH absorbance 340 nm kinetic. inhibition, % at 10 µM. actives 0.41% (n = 190,000);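 active means inhibition above a set limit, the median over all tested compounds plus 3 SD, cut at about 9.5% in these data; inconclusive means no clear call, values can overlap the other calls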;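 further: enzyme runs in reverse so mevalonate oxidation gives rising NADPH absorbance; 0% = complete reaction with DMSO and 100% = background rate lacking mevalonate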
eIF4H FP inh – inhibitors of RNA binding by human eIF4H | eIF4H fluorescence polarization binding assay | inhibition, % at 35 µM | actives 0.94% (n = 290,000) | AID 2012;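 further: calls also rest on retests at 20 µM and on dose response follow-up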
The depositor's hits bear a star. Unless noted, how the calls were made is not given here.

How did O=C(CSc1ccccn1)Nc1ccccc1F do in these assays?
MLLE-PAM2 inh: 6; PHOSPHO1 inh: 29; PABP polyA inh: inactive; HMGR II inh: -4; eIF4H FP inh: -7

What do the screens show for `COc1ccc(C(=O)C2CCCN(C(=O)C3=CCCC3)C2)c(C)c1` (stereo not given)?
MLLE-PAM2 inh: -6; PHOSPHO1 inh: 10; PABP polyA inh: inactive; HMGR II inh: -2; eIF4H FP inh: -10

What do the screens show for `Cc1ccc(SCC(=O)NC(=O)NCCC(C)C)c(C)c1`?
MLLE-PAM2 inh: 12; PHOSPHO1 inh: 23; PABP polyA inh: inactive; HMGR II inh: -8; eIF4H FP inh: -14

How did CN(C)c1ccc(NC(=O)c2ccc(COc3cccc(Cl)c3)o2)cc1 do in these assays?
MLLE-PAM2 inh: -5; PHOSPHO1 inh: 92*; PABP polyA inh: inactive; HMGR II inh: 0; eIF4H FP inh: 2

How did COc1cc2c(cc1OC)CN(C1CCC(C)CC1)CC2 (stereo not given) do in these assays?
MLLE-PAM2 inh: -3; PABP polyA inh: inactive; eIF4H FP inh: 0

How did CC(NC(=O)c1cccc(S(=O)(=O)N2CCN(Cc3ccccc3)CC2)c1)c1ccc(Br)cc1 (stereo not given) do in these assays?
MLLE-PAM2 inh: -60; PHOSPHO1 inh: 37; PABP polyA inh: inactive; eIF4H FP inh: 4

Results for O=C(O)c1cccc(-n2cccc2/C=C2/NC(=O)N(c3ccc(Cl)cc3)C2=O)c1 ?
MLLE-PAM2 inh: -6; PHOSPHO1 inh: 16; PABP polyA inh: inconclusive; HMGR II inh: 10*; eIF4H FP inh: inconclusive

Results for Cc1ccc([N+](=O)[O-])cc1NC(=S)NC(=O)c1ccco1 ?
MLLE-PAM2 inh: 14; PHOSPHO1 inh: -2; PABP polyA inh: inactive; HMGR II inh: -7; eIF4H FP inh: -1

What do the screens show for `O=C(CN1CCN(C(=O)C2CC2)CC1)Nc1ccc(Cl)cc1F`?
MLLE-PAM2 inh: 9

What do the screens show for `CC(C)C(=O)C1=Cc2cc([N+](=O)[O-])ccc2OC1N1CCOCC1` (stereo not given)?
MLLE-PAM2 inh: 1; PHOSPHO1 inh: 19; PABP polyA inh: inactive; eIF4H FP inh: 4

What do the screens show for `N#CCCCn1c(=O)oc2ccccc21`?
MLLE-PAM2 inh: -5; PHOSPHO1 inh: -1; PABP polyA inh: inactive; HMGR II inh: 15*; eIF4H FP inh: 26

What do the screens show for `CSc1ccccc1C(=O)NC1CCCC1`?
MLLE-PAM2 inh: 6; PHOSPHO1 inh: 70*; PABP polyA inh: inactive; HMGR II inh: 1; eIF4H FP inh: -1

How did Cc1cc(C=O)c(O)cc1O do in these assays?
MLLE-PAM2 inh: -2; PHOSPHO1 inh: -2; PABP polyA inh: inactive; eIF4H FP inh: 11

Results for O=C1NC(=O)C(CC(=O)N(Cc2ccco2)C2(C(=O)NC3CCCC3)CCCCC2)N1 (stereo not given) ?
MLLE-PAM2 inh: 14; PHOSPHO1 inh: -1; PABP polyA inh: inactive; HMGR II inh: -4; eIF4H FP inh: -3

Results for COc1cc(C(=O)CSc2nnc(-c3ccc(O)cc3)n2CC2CCCO2)ccc1NC(C)=O (stereo not given) ?
MLLE-PAM2 inh: -6; PHOSPHO1 inh: 79*; PABP polyA inh: inactive; HMGR II inh: 3; eIF4H FP inh: 11

Results for Cc1cccc(NC(=O)CCc2nnc3ccc(NCc4ccco4)nn23)n1 ?
MLLE-PAM2 inh: 4; PHOSPHO1 inh: 6; PABP polyA inh: inactive; eIF4H FP inh: 80*

How did COc1ccc(NC(=S)Nc2cccc(C(C)=O)c2)cc1OC do in these assays?
MLLE-PAM2 inh: 21; PHOSPHO1 inh: 6; PABP polyA inh: inactive; HMGR II inh: -1; eIF4H FP inh: 4

How did Cc1cc(C(=O)Nc2sccc2C#N)c2ccccc2n1 do in these assays?
MLLE-PAM2 inh: -59; PHOSPHO1 inh: 18; PABP polyA inh: active; eIF4H FP inh: 61

How did COc1ccc2[nH]c3c(c2c1)CCN1C(=O)N([C@@H](C)C(=O)NCc2ccc(C)cc2)C(=O)[C@]31C do in these assays?
MLLE-PAM2 inh: 3; PHOSPHO1 inh: 23; PABP polyA inh: inactive; eIF4H FP inh: -1

What do the screens show for `O=C1COc2ccc(N3C(=O)c4ccccc4C3=O)cc2N1`?
PHOSPHO1 inh: 20; PABP polyA inh: inactive; HMGR II inh: -1; eIF4H FP inh: -1

How did CCCS(=O)(=O)N1CCCC(C(=O)NCCc2cccc(C)c2)C1 (stereo not given) do in these assays?
MLLE-PAM2 inh: 1; PHOSPHO1 inh: 38; PABP polyA inh: inactive; eIF4H FP inh: -3

How did COc1ccc(C(=S)N2CCCCCC2)cc1 do in these assays?
MLLE-PAM2 inh: 16; PHOSPHO1 inh: -16; PABP polyA inh: inactive; HMGR II inh: -9; eIF4H FP inh: 5

Results for Cc1cc2cc(CNC(=O)c3ccco3)ccc2n1C ?
MLLE-PAM2 inh: 37; PHOSPHO1 inh: -14; PABP polyA inh: active; eIF4H FP inh: 53*

What do the screens show for `CC1(C)Oc2ccc3ccc(=O)oc3c2-c2cn[nH]c21`?
MLLE-PAM2 inh: -135; PHOSPHO1 inh: 14; PABP polyA inh: inactive; HMGR II inh: -1; eIF4H FP inh: 4

Results for Cc1ccc(CSCCNS(=O)(=O)c2ccccc2)cc1 ?
MLLE-PAM2 inh: 8; PHOSPHO1 inh: -4; PABP polyA inh: active; HMGR II inh: 3; eIF4H FP inh: 50*

Results for CC(CN1C(C)CCCC1C)OC(=O)c1cccc(Br)c1 (stereo not given) ?
MLLE-PAM2 inh: 2; PHOSPHO1 inh: 29; PABP polyA inh: inactive; eIF4H FP inh: -6

What do the screens show for `S=C(Nc1ccc(Br)cc1Cl)Nn1cnnc1`?
MLLE-PAM2 inh: 37*; PHOSPHO1 inh: -27; PABP polyA inh: inactive; HMGR II inh: 0; eIF4H FP inh: -4

What do the screens show for `N#C/C(=N\Nc1ccc(S(=O)(=O)N2CCOCC2)cc1)C(N)=S`?
MLLE-PAM2 inh: 23; PHOSPHO1 inh: 42; PABP polyA inh: inactive; eIF4H FP inh: 1

How did O=C(NCC1CCCO1)c1ccc(Cl)c(F)c1F (stereo not given) do in these assays?
MLLE-PAM2 inh: 6; PHOSPHO1 inh: 6; PABP polyA inh: inactive; HMGR II inh: 15*; eIF4H FP inh: -5

How did O=C(NCc1ccco1)c1cccn2c(=O)c3cc4ccccc4cc3nc12 do in these assays?
PHOSPHO1 inh: 100*; PABP polyA inh: inactive; HMGR II inh: -2; eIF4H FP inh: 25

What do the screens show for `CC(=O)c1c(C)cc(C)c(CSc2nc(C)cc(=O)[nH]2)c1C`?
MLLE-PAM2 inh: 44*; PHOSPHO1 inh: 14; PABP polyA inh: inactive; HMGR II inh: -1; eIF4H FP inh: -13

Results for Cc1ccc(N/N=C/c2c(O)cc(C)oc2=O)cc1 ?
MLLE-PAM2 inh: 7; PHOSPHO1 inh: 88*; PABP polyA inh: inactive; HMGR II inh: -5; eIF4H FP inh: 7

Results for COc1ccccc1NS(=O)(=O)c1cc(NC(=O)Nc2cccc(C)c2)ccc1N1CCCCC1 ?
MLLE-PAM2 inh: 38*; PHOSPHO1 inh: 24; PABP polyA inh: inactive; HMGR II inh: -1; eIF4H FP inh: 6

What do the screens show for `CC1=CC(=O)C2=C(C)CCC3C(C)C(=O)OC3C12` (stereo not given)?
MLLE-PAM2 inh: 12

What do the screens show for `CSCC[C@H](NC(=O)c1ccc(Cl)c(S(=O)(=O)N2CCCC2)c1)c1nc2ccccc2[nH]1`?
MLLE-PAM2 inh: -98; PHOSPHO1 inh: 98*; PABP polyA inh: inactive; HMGR II inh: 0; eIF4H FP inh: -9

What do the screens show for `C/C(=N\Nc1ccc(C(=O)O)cc1)c1ccc(Br)cc1`?
MLLE-PAM2 inh: 14; PHOSPHO1 inh: 29; PABP polyA inh: inactive; eIF4H FP inh: 51*

High-throughput results: PubChem, several laboratories
